From PubChem BioAssay (Tox21)
Records with an inconclusive call do not appear. Active and inactive are the calls of the source. Unless noted, the call rests on the fitted dose curve; in most records, active means well fitted curve in the direction sought with a large enough effect in the repeat runs; inconclusive means weak or mixed curves; inactive means no such curve, though single readings can be large; an effect the other way counts as inactive or inconclusive.

Assays:
[1] = qHTS assay for small molecules that induce genotoxicity in human embryonic kidney cells expressing luciferase-tagged ATAD5 (AID 651632); further: nearly all actives have a fitted effect of over 15% in size
Outline: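 Luminescence read-out: after 16 hr compound exposure at 37C, ATAD5-luciferase HEK293T cells received Amplite, 30 min RT, then CCD imaging. A rise in signal marks genotoxic stress.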

[2] = qHTS assay for small molecule agonists of the p53 signaling pathway - cell viability (AID 651633; calls by dose curve;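 further: p53RE-bla HCT reporter cells with a stable beta-lactamase p53 reporter; series mostly up to about 83 µM; nearly all actives have a fitted effect of over 30% in size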)
Outline: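 p53RE-bla cells were treated with compound for 16 hours at 37 C. Cytotoxicity was then measured as CellTiter-Glo luminescence after 30 min at room temperature.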

[3] = qHTS assay for small molecules that induce genotoxicity in human embryonic kidney cells expressing luciferase-tagged ATAD5 - cell viability (AID 651634; calls by dose curve; further: nearly all actives have a fitted effect of over 25% in size)
Outline: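 HEK293T ATAD5-luc cells, 2,000/well; compound 15.5 hr, 37C/5% CO2; CellTiter-Fluor 30 min, 37C; fluorescence read.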

[4] = qHTS assay for small molecule disruptors of the mitochondrial membrane potential - cell viability (AID 720634; calls by dose curve; further: nearly all actives have a fitted effect of over 20% in size; further: potency means the concentration at half of the fitted maximal effect;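 on activity change, negative = cytotoxicity: human HepG2 liver cancer cells; series mostly up to about 83 µM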)
Outline: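 Luminescence from CellTiter-Glo (ATP content) gave viability in HepG2 cells, read in the same wells as the MMP dye assay after 1 hr compound exposure at 37 C.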

[5] = qHTS assay to test for compound auto fluorescence at 590 nm (red) in HepG2 cells (AID 720674)
Outline: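 HepG2 cells, 2,000 per well in MEM with 10% FBS, attached overnight at 37 C, then got 23 nL compound or DMSO. After 1 hr at 37 C, 5% CO2, red fluorescence was read at 540/590 nm against Rose Bengal sodium as reference.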

[6] = qHTS assay to test for compound auto fluorescence at 535 nm (green) in HepG2 cells (AID 720675)
[7] = qHTS assay to test for compound auto fluorescence at 460 nm (blue) in HEK293 cells (AID 720678)
Outline: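 HEK293 cells (2,000 per well, medium with 10% dialyzed FBS) attached for 4-5 hr at 37C, then received compound and stood overnight at 37C, 5% CO2. Blue fluorescence was read at Ex/Em 405/460 nm and expressed relative to triamterene.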

[8] = qHTS assay to test for compound auto fluorescence at 590 nm (red) in HEK293 cells (AID 720679)
Outline: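 HEK293 cells (2,000/well, medium with 10% dialyzed FBS) attached for 4-5 hr at 37C, received 23 nL compound and were incubated overnight at 37C, 5% CO2. Red fluorescence was then read at 540/590nm Ex/Em, referenced to Rose Bengal sodium.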

[9] = qHTS assay for small molecule disruptors of the mitochondrial membrane potential (AID 720635); further: potency means the concentration at half of the fitted maximal effect
Outline: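 HepG2 cells exposed to compound 1 hr at 37C, then Mito-MPS dye 30 min. Ratio read of aggregate (540/590 nm) versus monomer (490/535 nm) fluorescence.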
On the % scale 0 is the no-effect control and ±100 the full control effect.

N#Cc1ccc(CC(=O)c2cccc(C(F)(F)F)c2)cc1
active: Potency [4] 48.6 µM
inactive: Potency [1] | Potency [2] | Potency [3] | outcome [5] | outcome [6] | Potency [7] | outcome [8]

CC(C)(C)c1ccc(CCC=O)cc1
inactive: Potency [1] | Potency [3] | Potency [4] | Potency [9] | outcome [5] | outcome [6] | Potency [7] | outcome [8]

O=C(Nc1ccccc1)c1cc([N+](=O)[O-])ccc1Cl
inactive: Potency [1] | Potency [2] | Potency [3] | Potency [4] | outcome [5] | outcome [6] | Potency [7] | outcome [8]

CC(C(=O)O)c1ccc(/C=C2\CCCCC2=O)cc1 (centres undefined)
inactive: Potency [2] | Potency [3] | Potency [4] | outcome [5] | outcome [6] | Potency [7] | outcome [8]

C=CC(C)CCC=C(C)C (centres undefined)
inactive: Potency [1] | Potency [2] | Potency [3] | Potency [4] | outcome [5] | outcome [6] | Potency [7] | outcome [8]

CC/C=C\CCO
inactive: Potency [1] | Potency [2] | Potency [3] | Potency [4] | outcome [5] | outcome [6] | Potency [7] | outcome [8]

COC=O
inactive: activation [1] -1.31% [at 8.08 µM] | activity change, negative = cytotoxicity [2] 21.3% [at 8.08 µM] | activity, negative = cytotoxicity [3] 20.8% [at 8.08 µM] | activity change, negative = cytotoxicity [4] 7.15% [at 8.08 µM] | fluorescence, relative to Rose Bengal [5] 0.0697% [at 9.17 µM] | fluorescence, % of fluorescein control [6] 0.016% [at 9.17 µM] | fluorescence, % of triamterene [7] -0.185% [at 9.17 µM] | fluorescence, % of fluorescent control [8] 0.13% [at 9.17 µM]

N#C[C@@H]1CC(F)(F)CN1C(=O)CNC1CC2CCC(C1)N2c1ncccn1 (some centres undefined)
inactive: Potency [1] | Potency [2] | Potency [3] | Potency [4] | outcome [5] | outcome [6] | Potency [7] | outcome [8]

O=C(NC1CCN(CCc2c[nH]c3ccccc23)CC1)c1ccccc1
inactive: Potency [1] | Potency [3] | Potency [4] | outcome [5] | outcome [6] | Potency [7] | outcome [8]

O=C1c2ccccc2C(=O)c2c1ccc(O)c2O
active: Potency [9] 9.44 µM
inactive: Potency [1] | Potency [2] | Potency [4] | outcome [5] | outcome [6] | Potency [7] | outcome [8]

CCOc1ccc2c(c1)C(C)CC(C)(C)N2 (centres undefined)
inactive: Potency [1] | Potency [3] | Potency [4] | outcome [5] | outcome [6] | Potency [7] | outcome [8]

CCCN(C1CCN(C(=O)C2CCNCC2)CC1)[C@@H]1CCc2ccc(OC)cc2C1
inactive: Potency [1] | Potency [2] | Potency [3] | Potency [4] | outcome [5] | outcome [6] | Potency [7] | outcome [8]

SCCOCCOCCS
inactive: Potency [1] | Potency [2] | Potency [3] | Potency [4] | outcome [5] | outcome [6] | Potency [7] | outcome [8]

COc1ccc(CN(CCN(C)C)c2ncccn2)cc1
inactive: Potency [2] | Potency [3] | Potency [4] | outcome [5] | outcome [6] | Potency [7] | outcome [8]

O=C(Cl)c1ccc(F)c(Cl)c1
inactive: Potency [1] | Potency [2] | Potency [3] | Potency [4] | outcome [5] | outcome [6] | Potency [7] | outcome [8]

OCCc1ccncc1
inactive: Potency [1] | Potency [2] | Potency [3] | Potency [4] | outcome [5] | outcome [6] | Potency [7] | outcome [8]

CC1=C(C)C(=O)C(CCCCC#CCCCC#CCO)=C(C)C1=O
inactive: Potency [1] | Potency [2] | Potency [3] | Potency [4] | outcome [5] | outcome [6] | Potency [7] | outcome [8]

CCC1=C(C)CN(C(=O)NCCc2ccc(S(=O)(=O)NC(=O)NC3CCC(C)CC3)cc2)C1=O (centres undefined)
inactive: Potency [1] | Potency [2] | Potency [3] | Potency [4] | outcome [5] | outcome [6] | Potency [7] | outcome [8]

Cc1nc2sccn2c(=O)c1CCN1CCC(=C(c2ccc(F)cc2)c2ccc(F)cc2)CC1
inactive: Potency [1] | Potency [3] | Potency [4] | outcome [5] | outcome [6] | Potency [7] | outcome [8]

COc1ccc(/C=C/c2cc(OC)cc(=O)o2)cc1
inactive: Potency [2] | Potency [3] | Potency [4] | Potency [9] | outcome [5] | outcome [6] | Potency [7] | outcome [8]

Clc1nc2ccccc2nc1Cl
inactive: Potency [1] | Potency [2] | Potency [3] | Potency [4] | outcome [5] | outcome [6] | Potency [7] | outcome [8]

O=c1[nH]nc(-c2ccc([N+](=O)[O-])o2)o1
active: Potency [9] 43.3 µM
inactive: Potency [1] | Potency [2] | outcome [5] | outcome [6] | Potency [7] | outcome [8]

O=C(N[C@@H](Cc1ccccc1)[C@@H](O)C(=O)N1C[C@@H](O)[C@@H](O)C1)c1cc2cc(Cl)ccc2[nH]1
inactive: Potency [1] | Potency [2] | Potency [3] | Potency [4] | outcome [5] | outcome [6] | Potency [7] | outcome [8]

CCOC(C)OCC
inactive: Potency [1] | Potency [2] | Potency [3] | Potency [4] | outcome [5] | outcome [6] | Potency [7] | outcome [8]

CCCc1nc(C)c2c(=O)[nH]c(-c3cc(S(=O)(=O)N4CCN(CC)CC4)ccc3OCC)nn12
inactive: Potency [1] | Potency [3] | Potency [4] | Potency [9] | outcome [5] | outcome [6] | Potency [7] | outcome [8]

CC(C)=CCC[C@H](C)CCO
inactive: Potency [1] | Potency [3] | Potency [4] | outcome [5] | outcome [6] | Potency [7] | outcome [8]

C1=COCCC1
inactive: Potency [1] | Potency [2] | Potency [3] | Potency [4] | outcome [5] | outcome [6] | Potency [7] | outcome [8]
